# Laboratory results as given in PubChem BioAssay AID1566 (Sanford-Burnham Center for Chemical Genomics, 2009).
# The campaign covered roughly 290,000 compounds. About 1,800 (0.62%) were called active. Cut-off read from the data, not from the text of the source: active = inhibition above about 50%; inactive = the rest. The sample as a whole holds a higher share of actives than the screen did.
# Test: NOD2 signaling inhibitors, cell-based, luminescence, uHTS, HEK293 (AID 1566)
# Conditions: HEK293 NOD2/NF-kB luciferase reporter, at 4 µM, active compounds read high
row,Compound,inhibition
1,CCN1CCN(C2=C(NS(=O)(=O)c3ccccc3)C(=O)c3ccccc3C2=O)CC1,18.2% (inactive)
2,CC[n+]1c(C)sc2cc(C)ccc21,5.7% (inactive)
3,O=C(Nc1ccccc1)C1COc2ccccc2O1 (configuration not stated),-18.8% (inactive)
4,O=C(Nc1ccccc1)c1cccc(N2C(=O)C3C4C=CC(C5CC45)C3C2=O)c1 (configuration not stated),31.7% (inactive)
5,CCC(C(=O)NCCCN1CCCCCC1)n1nc(C)c2sc3ccccc3c2c1=O (configuration not stated),-40.3% (inactive)
6,O=C(NCc1cccc(C(F)(F)F)c1)C1CC(c2c(Cl)cccc2Cl)=NO1 (configuration not stated),-28.5% (inactive)
7,Cn1c(C(=O)N2CCN(c3ccc(F)cc3)CC2)cc2ccccc21,1.5% (inactive)
8,O=C1OC(c2ccccc2)c2ccccc21 (configuration not stated),-11.5% (inactive)
9,CCOC(=O)c1ccc(Nc2nc(N3CCOCC3)nc(N3CCOCC3)n2)cc1,-7.2% (inactive)
10,O=[N+]([O-])c1ccc(Nc2ccccc2)c2nonc12,42% (inactive)
11,O=C(CCCOc1ccc(Cl)cc1Cl)Nc1ccccn1,-183% (inactive)
12,O=C(c1cc(Cl)nc2ccccc12)N(Cc1nnc(-c2ccccc2Cl)o1)C1CC1,14.2% (inactive)
13,CCC(=O)Nc1cc2nn(-c3ccccc3)nc2cc1Cl,-189% (inactive)
14,c1ccc(CNc2ncnc3sccc23)cc1,44.5% (inactive)
15,O=C(CN1CCc2ccccc2C1)Nc1cc(S(=O)(=O)N2CCOCC2)ccc1N1CCOCC1,-2.4% (inactive)
16,COc1cc(/C=C2\SC(=O)N(CC(=O)Nc3ccccc3F)C2=O)cc(Cl)c1O,18.4% (inactive)
17,Cc1ccc(C(=O)Nc2cc3ccccc3oc2=O)cc1,69.7% (active)
18,CCC(C(=O)NC1CCCC1)N(C(=O)Cn1nnc(-c2ccc(C)o2)n1)c1cccc(O)c1 (configuration not stated),8.2% (inactive)
19,COc1ccc(/C=N/NC(=O)CC#N)cc1Oc1nc(Cl)ncc1F,-4% (inactive)
20,COc1ccc(-n2ncc3c(N4CCC(C)CC4)ncnc32)cc1,-97.6% (inactive)
21,Cc1csc(NC(=O)c2c(O)c3c(n(CC(C)C)c2=O)CCCC3)n1,23.7% (inactive)
22,Cc1cc(C)c[n+](C(C)C(=O)c2ccc(-c3ccccc3)cc2)c1 (configuration not stated),53.1% (active)
23,COc1ccc(CN(C)S(=O)(=O)c2nnc(NC(=O)c3cccc(OC)c3)s2)cc1,29.7% (inactive)

row,Compound,inhibition
1,COc1ccc(S(=O)(=O)N(C)C(C)CCc2ccco2)cc1 (configuration not stated),-3.3% (inactive)
2,CCCCN(CC)CCCNC(=O)Cn1nc(Cc2ccncc2)c2ccccc2c1=O,2.4% (inactive)
3,O=C(NC(O)C(=O)c1ccccc1)c1cccs1 (configuration not stated),10% (inactive)
4,COc1ccc(C/C(C)=N/NC(=O)c2cccnc2)cc1,-5.6% (inactive)
5,COC(=O)Cc1cc(=O)[nH]c(Nc2nc3ccccc3o2)n1,-8.6% (inactive)
6,CCOc1ccccc1/C=C/C(=O)NCC(=O)N1CCC(N(C)C2CCCCC2C)CC1 (configuration not stated),9.7% (inactive)
7,Cc1ccc(-c2nc(-c3ccccn3)no2)cc1,84.3% (active)
8,Cc1ccc(S(=O)(=O)N/N=C\c2ccc([N+](=O)[O-])o2)cc1,13.4% (inactive)
9,COC(=O)Cc1ccc(NC(=O)c2ccc(C(C)(C)C)cc2)cc1,70.7% (active)
10,COc1ccc(-c2nn(-c3ccccc3)cc2/C=N/N2C(=O)CSC2=S)cc1,51.5% (active)
11,O=C(CSc1nc2ccccc2c(=O)[nH]1)Nc1cccc([N+](=O)[O-])c1,19.4% (inactive)
12,COc1ccccc1/C=C/C(=O)c1ccccc1,-52.6% (inactive)
13,CCOC(=O)CN1C(=O)S/C(=C/c2ccc(O)c([N+](=O)[O-])c2)C1=O,-11.2% (inactive)
14,COc1ccc(-c2cn3c(C)c(C(=O)N4CCN(c5ccccc5F)CC4)sc3n2)cc1,25.5% (inactive)
15,O=C(OC1CCCCC1)c1ccc(NC(=O)C2CCCCC2)cc1,8.6% (inactive)
16,O=C(O)c1ccc(NCc2ccc3c(c2)OCO3)cc1,6.2% (inactive)
17,Cc1ncc(CO)c(/C=N/NC(=O)c2ccc(Br)cc2)c1O,51.6% (active)
18,O=C(c1ccc(Cl)c([N+](=O)[O-])c1)N1CCCc2ccccc21,-7.5% (inactive)
19,COc1ccc(C)cc1NS(=O)(=O)c1ccc(-c2cnc(C3CC3)o2)cc1,27.1% (inactive)
20,Cc1ccc(-n2nc3c(=O)n(CCCC(=O)N4CCC(C)CC4)nc(C)c3c2C)cc1,27.9% (inactive)
21,Cc1ccc(C(=O)Nc2nnc(S(=O)(=O)N3CCCCCC3)s2)cc1,4.6% (inactive)
22,CCOC(=O)N/N=C/c1c(C)nn(-c2ccccc2Cl)c1Cl,-45.5% (inactive)
23,C#Cc1ccc([C@@H]2C=C(C(=O)Nc3ccccc3)O[C@H](OCC)[C@H]2CCCO)cc1,11.4% (inactive)

row,Compound,inhibition
1,c1ccc(COCCC2CO2)cc1 (configuration not stated),-8.4% (inactive)
2,COCC(C)n1c(C)cc(C(=O)COC(=O)CNC(=O)c2ccccc2)c1C (configuration not stated),20.5% (inactive)
3,Cc1nnc(SCC(=O)Nc2cccc([N+](=O)[O-])c2)n1CC1CCCO1 (configuration not stated),2.2% (inactive)
4,OC(c1cccc(Cl)c1)c1nccc2ccccc12 (configuration not stated),2.5% (inactive)
5,CC(C)CN1CCNC(=O)C1CC(=O)NCCCN1CCCc2ccccc21 (configuration not stated),3% (inactive)
6,COc1ccccc1NC(=O)CN1CCCCC1,-4.7% (inactive)
7,Cc1csc(SCc2nnc(-c3ccc(Cl)cc3)o2)n1,-134% (inactive)
8,Cc1cccc(Cn2c(O)c(N=NC(=S)Nc3ccccc3F)c3ccccc32)c1,18.9% (inactive)
9,FC(F)(F)c1ccc(N2CCN(c3cc(-c4ccccc4)nc4ncnn34)CC2)nc1,52% (active)
10,O=C(Nc1cccc(Cl)c1)c1ccc2c(c1)OCCO2,-169% (inactive)
11,CCN(CC)c1ccc2cc(-c3nc4ccccc4[nH]3)c(=O)oc2c1,-69.7% (inactive)
12,CC(=O)Nc1ccc(SC(C)C(=O)NC2CCCC2)cc1 (configuration not stated),-6.7% (inactive)
13,CC(C)CCNC(=O)c1cc(S(=O)(=O)N2CCc3ccccc32)cn1C,26.2% (inactive)
14,CCCN1C=CC(=C2C(=O)c3ccccc3C2=O)C=C1,83.7% (active)
15,CNc1nnc(-c2cc3cc(Cl)ccc3oc2=O)s1,94.4% (active)
16,COC(=O)C(CO)NC(=O)C(C)NC(=O)CNC(=O)OCc1ccccc1 (configuration not stated),9% (inactive)
17,O=C(Nc1nc(-c2ccc(-c3ccccc3)cc2)cs1)c1cc([N+](=O)[O-])ccc1N1CCOCC1,6% (inactive)
18,CCOC(=O)N1CCN(C(=O)c2ccc(Cn3c(=S)[nH]c4cc(OCC)c(OCC)cc4c3=O)cc2)CC1,43.9% (inactive)
19,O=C(Nc1nccs1)c1ccc(N2CCOCC2)c([N+](=O)[O-])c1,-39.7% (inactive)
20,CC(C)(C)NC(=O)CSc1nc2scc(-c3ccccc3)c2c(=O)[nH]1,25.9% (inactive)
21,Cc1ncc(CO)c(CNc2ccc(Oc3ccccc3)cc2)c1O,50.4% (active)
22,COc1ccc(COC(=O)C2=C(C)NC(=O)NC2c2ccc(F)cc2)cc1 (configuration not stated),50.5% (active)
23,O=C(COc1ccc(Cl)cc1Cl)Nc1ccccn1,62.1% (active)

row,Compound,inhibition
1,c1ccc(-c2ccc(-c3nc(-c4ccccn4)no3)cc2)cc1,67% (active)
2,CCCCCn1ccc(=N)cc1,31.1% (inactive)
3,CC(=O)Nc1cccc(S(=O)(=O)N2CCCCCC2)c1,2.3% (inactive)
4,COc1cccc(C(=O)NNC(=O)C(=O)Nc2ccc(C)cc2)c1,4.6% (inactive)
5,COC(=O)c1sccc1NC(=O)CSc1ccccc1NS(=O)(=O)c1ccccc1Cl,26% (inactive)
6,O=C(Cc1ccccc1)NNC(=O)C1CC=CCC1 (configuration not stated),5.2% (inactive)
7,O=C(CCNS(=O)(=O)c1ccc(Br)cc1)NCCc1ccc(Cl)cc1,-1.7% (inactive)
8,Cc1cc(C(=O)COC(=O)c2ccccc2NCCO)c(C)n1CC1CCCO1 (configuration not stated),-4.6% (inactive)
9,O=C(N/C(=C\c1cccnc1)C(=O)N1CCCCC1)c1cccc(Br)c1,0.3% (inactive)
10,CC(OC(=O)Cc1ccc(Cl)cc1)C(=O)NCCC1=CCCCC1 (configuration not stated),17.9% (inactive)
11,Cc1cc2oc3c(c(=O)c2cc1C)C(c1ccc(C(C)C)cc1)N(CCCN1CCOCC1)C3=O (configuration not stated),0.6% (inactive)
12,Brc1ccc2ncnc(NCc3ccccc3)c2c1,79% (active)
13,O=C(COc1ccccc1)Nc1ccncc1,5.2% (inactive)
14,COc1ccc(-n2c(=O)c(CCC(=O)N(C)Cc3ccccc3C)nc3ccccc32)cc1,0.2% (inactive)
15,O=C(NNC(=O)c1ccc[nH]1)Nc1cc(Cl)cc(Cl)c1,2.1% (inactive)
16,CCN(CC)c1ccc(/C=N/NC(=O)C(O)(c2ccccc2)c2ccccc2)o1,3.6% (inactive)
17,Cc1ccc(SCCN2CCN(CC(C)C)CCC2=O)cc1,-18.4% (inactive)
18,COC(=O)c1ccc(OCC2c3cc(OC)c(OC)cc3CCN2C(C)=O)cc1 (configuration not stated),6.9% (inactive)
19,COc1ccc(N2C(=O)NC3CC2(C)Oc2ccccc23)cc1 (configuration not stated),15.5% (inactive)
20,COc1nc(OC)nc(Oc2ccc(Cl)cc2[N+](=O)[O-])n1,10.1% (inactive)
21,Cc1cccc(NC(=O)C(Cc2ccccc2)n2cccc2)c1 (configuration not stated),9.8% (inactive)
22,O=C(N/N=C/c1ccc2c(c1)OCO2)c1ccc2c(c1)OCO2,-137% (inactive)
23,COc1cccc(CNC(=O)CCNC(=O)C2CCN(S(=O)(=O)c3ccc(F)cc3)CC2)c1,9% (inactive)
